The record followed here is PubChem BioAssay (Tox21).

Each structure is given as a SMILES string. Several values for one entry are separate records, joined by “and”; a condition that tells them apart may be missing. Equal values may be shown once. Results filed as inconclusive are left out. A structure can be active in one record and inactive in another. Activity calls are given as the source filed them. Unless noted, calls follow the shape of the dose curve; as a rule, active = well fitted curve in the direction sought with a large enough effect in the repeat runs; inconclusive = weak or mixed curves; inactive = no such curve, though single readings can be large; an effect the other way counts as inactive or inconclusive.

The nature of assay [1]: qHTS assay to identify small molecule agonists of the vitamin D receptor (VDR) signaling pathway - cell viability counter screen (AID 743224). Also: nearly all actives have a fitted effect of over 50% in size. Also: potency is read from the fitted curve at half-maximal effect. The method, boiled down:
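VDR-bla cells, 4 h after plating, exposed to compounds for 16 h at 37C; viability then read in the same wells as CellTiter-Glo luminescence after 30 min at room temperature, following the bla FRET read.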

A short description of assay [2]: qHTS assay to identify small molecule antagonists of the vitamin D receptor (VDR) signaling pathway - cell viability counter screen (AID 743225). Also: nearly all actives have a fitted effect of over 50% in size. Also: potency is read from the fitted curve at half-maximal effect. The method, boiled down: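 HEK293T VDR-bla; cpd + 1a,25-(OH)2D3 3 nM final, 16 h 37C/5% CO2; B/G FRET substrate 2 h RT; then CellTiter-Glo 30 min RT, luminescence.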
Assay [3] in a line: qHTS assay to identify small molecule agonists of the NFkB signaling pathway - cell viability counter screen (AID 1159515; calls by dose curve; also: nearly all actives have a fitted effect of over 55% in size; also: potency is read from the fitted curve at half-maximal effect). A digest of the protocol: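 NFkB-bla ME-180 cells, 2,000/well, plated overnight at 37 C; compound added for 5 hr at 37 C. Viability read in the same wells as the bla reporter, by CellTiter-Glo luminescence after 30 min at room temperature.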
The nature of assay [4]: qHTS assay to identify small molecule agonists of the endoplasmic reticulum stress response signaling pathway - cell viability counter screen (AID 1159517; calls by dose curve; also: nearly all actives have a fitted effect of over 50% in size; also: potency is read from the fitted curve at half-maximal effect). A digest of the protocol: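 CellTiter-Glo was added to wells already read for beta-lactamase FRET, and luminescence was recorded 30 min later. Cells: ESRE-bla HeLa, 1,500 per well, compound exposure 5 hr at 37 C.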
Assay [5] in a line: qHTS assay to identify small molecule antagonists of the retinoid-related orphan receptor gamma (ROR-gamma) signaling pathway - cell viability counter screen (AID 1159520). Also: nearly all actives have a fitted effect of over 50% in size. Also: potency is read from the fitted curve at half-maximal effect. The method, boiled down:
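Tet-on ROR gamma CHO cells (1,000/well) were plated 4 hr, given compounds in DMSO for 2 hr at 37 C, then induced with 1 uM final doxycycline for 16 hr. Viability was read as ATP by CellTiter-Glo luminescence after 30 min.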

For assay [6], the target named is Nuclear receptor ROR-gamma (Homo sapiens) (UniProt P51449). The experiment in a line: qHTS assay to identify small molecule antagonists of the retinoid-related orphan receptor gamma (ROR-gamma) signaling pathway (AID 1159521; also: nearly all actives have a fitted effect of over 50% in size; also: potency is read from the fitted curve at half-maximal effect). The method, boiled down:
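Cells were plated, rested 4 h at 37 C, exposed to compounds for 2 h, then given 1 uM final doxycycline hyclate to induce RORγ expression. After 16 h, ONE-Glo luminescence from the ROR response element reporter was measured.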

Assay [7] can be described thus: qHTS assay to identify small molecule agonists of the AP-1 signaling pathway - cell viability counter screen (AID 1159525; calls by dose curve; also: nearly all actives have a fitted effect of over 55% in size; also: potency is read from the fitted curve at half-maximal effect). The method, boiled down:
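ME-180 AP-1-bla, 2500 cells/well, Opti-MEM + 0.5% dialyzed FBS; overnight 37 °C; cpd 15-pt titration, 5 h 37 °C; CellTiter-Glo 30 min RT; luminescence read; normalised to TOAB and DMSO controls.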

A short description of assay [8]: qHTS assay to identify small molecule agonists of the AP-1 signaling pathway (AID 1159526; calls by dose curve).
The target in assay [9] is Retinoic acid receptor RXR-alpha (Homo sapiens) (UniProt P19793). The experiment in a line: qHTS assay to identify small molecule agonists of the RXR signaling pathway (AID 1159527; calls by dose curve; also: nearly all actives have a fitted effect of over 35% in size). The method, boiled down: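 Cells plated at 2,000/well, rested 5 hr at 37 C, pin-dosed with DMSO compound solutions, incubated 16 hr, then loaded with B/G FRET substrate for 2 hr at RT before dual-emission fluorescence reading.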
Chain of Retinoic acid receptor RXR-alpha (Homo sapiens) (P19793 whole entry, looked up): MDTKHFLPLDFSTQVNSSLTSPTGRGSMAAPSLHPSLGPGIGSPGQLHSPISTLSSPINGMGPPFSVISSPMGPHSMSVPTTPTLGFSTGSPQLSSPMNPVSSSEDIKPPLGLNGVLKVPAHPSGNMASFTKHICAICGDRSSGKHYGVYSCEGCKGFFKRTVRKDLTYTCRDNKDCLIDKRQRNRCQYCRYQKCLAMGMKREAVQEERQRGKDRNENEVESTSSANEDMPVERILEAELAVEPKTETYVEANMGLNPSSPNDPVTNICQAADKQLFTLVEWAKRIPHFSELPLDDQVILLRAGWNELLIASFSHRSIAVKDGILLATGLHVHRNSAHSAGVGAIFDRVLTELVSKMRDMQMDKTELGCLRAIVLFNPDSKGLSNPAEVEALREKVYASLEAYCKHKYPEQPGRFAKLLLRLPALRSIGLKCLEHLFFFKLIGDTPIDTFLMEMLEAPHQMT

The nature of assay [10]: qHTS assay to identify small molecule antagonists of the retinoid acid receptor (RAR) signaling pathway - cell viability counter screen (AID 1159551). Also: nearly all actives have a fitted effect of over 35% in size. Also: potency is read from the fitted curve at half-maximal effect. The method, boiled down:
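C3RL4 RARE-luciferase cells, 1,000/well, incubated overnight, then dosed with compound plus 1 uM retinol (final). After 6 hr at 37 C, viability read by CellTiter-Glo ATP luminescence following 30 min at room temperature.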

Assay [11] in a line: qHTS assay to identify small molecule antagonists of the retinoic acid receptor (RAR) signaling pathway (AID 1159552; also: nearly all actives have a fitted effect of over 50% in size). The method, boiled down:
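Retinol at 1 uM final stimulated RARE-luciferase expression in C3RL4 cells exposed to test compounds for 6 hr at 37 C. Reduced luminescence, read 30 min after detection reagent, indicated pathway antagonism.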

A short description of assay [12]: qHTS assay to identify small molecule agonists of the RXR signaling pathway - cell viability counter screen (AID 1159529). Also: nearly all actives have a fitted effect of over 50% in size. Also: potency is read from the fitted curve at half-maximal effect. A digest of the protocol:
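Steps: seed RXR-alpha-UAS-bla HEK 293T cells in assay medium containing 2% charcoal-stripped FBS; incubate 5 hr; add compounds in DMSO; incubate 16 hr at 37 C; after the bla read, add CellTiter-Glo and read luminescence at 30 min.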

Assay [13] in a line: qHTS assay to identify small molecule agonists of the retinoic acid receptor (RAR) signaling pathway (AID 1159553). The conditions noted are these: C3RL4 RARE luciferase reporter, agonist, 6 h; activation: at 73.3 µM (top of the series) unless noted. A digest of the protocol:
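C3RL4 RARE-luciferase cells were seeded at 1,000/well and grown overnight at 37 C, then exposed to compounds for 6 hr at 37 C, 5% CO2. Luciferase reagent was added and luminescence was read after 30 min at room temperature.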

Assay [14] in a line: qHTS assay to identify small molecule antagonists of the estrogen related receptor signaling pathway with the pleiotropic PPARgamma coactivator (PGC) cell viability counter screen (AID 1224822;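 also: potency is read from the fitted curve at half-maximal effect; viability read after 17.5 h compound exposure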). A digest of the protocol:
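PGC/ERR cells rested 6 h, then compound-treated 17.5 h at 37 C. CellTiter-Fluor added for 30 min at 37 C, viability measured by fluorescence intensity.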

Turning to `COc1ccc(NC(=O)CC(C)=O)cc1`, the Potency entry in [1], in assay [2], in assay [3], in [4], in assay [5] and in assay [6] was “inactive” in each case. For the same compound, the Potency entry in assay [7], in assay [8], in assay [9], in [10] and in assay [11] was “inactive” in each case.

Regarding `COCCOc1cc2cc(C(=O)NC3CCN(C(C)C)CC3)n(CC(=O)Nc3ccc(Cl)cn3)c2cn1`, the Potency result in assay [1], in assay [3], in assay [4], in assay [5], in [6] and in [7] was “inactive” each time. Moreover, the Potency entry in assay [8], in [9], in assay [12], in assay [10] and in [13] was “inactive” each time.

In the case of `CCCCCCCCCCCC(=O)OCC(C)OC(=O)CCCCC(=O)O` (stereo unspecified), the Potency result in assay [1], in assay [3], in [4], in assay [5], in assay [6] and in assay [7] was “inactive” in each case. Moreover, the Potency entry in [8], in [9], in assay [10], in assay [11] and in assay [13] was “inactive” throughout.

Take `Cc1cc(-n2nc3ccc(Cl)cc3n2)c(O)c(C(C)(C)C)c1`: the Potency entry in assay [1], in assay [2], in [3], in assay [4], in [5] and in [6] was “inactive” each time. Also, the Potency result in [7], in assay [8], in assay [9], in assay [12], in [10] and in assay [11] was “inactive” in each case. The Potency entry in assay [13] is “inactive”.

For `COc1cccc2c1C(=O)c1c(O)c3c(c(O)c1C2=O)C[C@@](O)(C(C)=O)C[C@@H]3O[C@H]1C[C@H](N)[C@H](O)[C@H](C)O1`, the Potency in assay [1] is 34.9 µM (active); in assay [4], 952 nM (active); in assay [5], 13.8 µM (active) and 15 µM (active); in assay [6], 30.8 µM (active) and inactive. The Potency result in assay [2], in assay [3], in [7] and in assay [10] was “inactive” in each case.

Turning to `CCCCCCCCCCCCCC[N+](C)(C)Cc1ccccc1`, the Potency in [1] is 24.9 µM (active); in assay [2] it was 24.9 µM (active) and 16.9 µM (active); in assay [3], 49.7 µM (active); in assay [4], 17.7 µM (active) and 23.9 µM (active); in [5], 69.6 µM (active); in assay [6], 24.7 µM (active) and 26.6 µM (active) and 20 mM (active). Further, the Potency is 23.9 µM (active) in [7]; 7.03 µM (active) and 5.35 µM (active) and 2.51 mM (active) in assay [12]; 69.6 µM (active) and 29.8 µM (active) and inactive in assay [10].

In the case of `CCCCC/C=C\C/C=C\CCCCCCCC(=O)O`, the Potency result in [1], in assay [2], in assay [3], in [4], in [5] and in [6] was “inactive” throughout. Further, the Potency result in [7], in assay [8], in [10] and in assay [13] was “inactive” throughout.

Take `CCC(C)(CCC(C)C)C(=O)[O][Sn]([CH3])([CH3])[O]C(=O)C(C)(CC)CCC(C)C` (stereo unspecified): the Potency entry in assay [1], in assay [2], in assay [3], in assay [4], in [5] and in [7] was “inactive” in each case. The Potency entry in assay [8], in [12] and in [10] was “inactive” throughout. The Potency in assay [6] is 27.3 µM (active).

As for `CCCCC(CC)COC(=O)CCCCC(=O)OCc1ccccc1` (stereo unspecified), the Potency entry in assay [1], in assay [2], in [3], in assay [4], in assay [5] and in assay [6] was “inactive” throughout. Moreover, the Potency result in assay [7], in assay [8], in [9], in assay [10] and in [13] was “inactive” throughout.

`CC(C)(C)c1ccc(C(O)CCCN2CCC(C(O)(c3ccccc3)c3ccccc3)CC2)cc1` (stereo unspecified): the Potency is 13.3 µM (active) in [1]; 21.3 µM (active) in assay [3]; 21300 nM (active) in assay [4]; 18.8 µM (active) in assay [5]; 13.3 µM (active) in [6]; 7.56 µM (active) in assay [12]. For the same compound, the Potency in assay [14] was 22 µM (active). The Potency result in [2], in [7], in assay [8], in [10] and in assay [11] was “inactive” throughout.
